Consider eight compounds from publication PMC5540273 (PLoS ONE, 2017).

The structures appear in SMILES notation. Where two headings read alike, the source gives them in different places.

Experiment [1] concerns CSNK1G1. The following applies: concentration: 1 μM, replicates: in singlicate; n = 1.
Experiment [2] relates to CSNK1G2. The settings on record: concentration: 1 μM, replicates: in singlicate; n = 1.
Experiment [3] deals with CSNK1G3. The settings on record: concentration: 1 μM, replicates: in singlicate; n = 1.
Experiment [4] relates to CSNK2A1. The settings on record: concentration: 1 μM, replicates: in singlicate; n = 1.
Experiment [5] relates to CSNK2A2. The following applies: concentration: 1 μM, replicates: in singlicate; n = 1.
Experiment [6] deals with T1, CTK.
T1 construct: gene MATK
The following applies: concentration: 1 μM, replicates: in singlicate; n = 1.

Experiment [7] relates to DAPK1. The following applies: concentration: 1 μM, replicates: in singlicate; n = 1.
Experiment [8] deals with DAPK2. The following applies: concentration: 1 μM, replicates: in singlicate; n = 1.
Experiment [9] deals with DAPK3. The following applies: concentration: 1 μM, replicates: in singlicate; n = 1.
Experiment [10] deals with T2, DCAMKL1.
T2 construct: gene DCLK1
The following applies: concentration: 1 μM, replicates: in singlicate; n = 1.

Experiment [11] has as its system T3, DCAMKL2.
T3 construct: gene DCLK2
The following applies: concentration: 1 μM, replicates: in singlicate; n = 1.

In experiment [12] the test system is T4, DCAMKL3.
T4 construct: gene DCLK3
The settings on record: concentration: 1 μM, replicates: in singlicate; n = 1.

Experiment [13] concerns DDR1. The following applies: concentration: 1 μM, replicates: in singlicate; n = 1.
The subject of experiment [14] is DDR2. The following applies: concentration: 1 μM, replicates: in singlicate; n = 1.
Experiment [15] relates to T5, DLK.
T5 construct: gene MAP3K12
The settings on record: concentration: 1 μM, replicates: in singlicate; n = 1.

The test system of experiment [16] is T6, DMPK2.
T6 construct: gene CDC42BPG
The following applies: n = 1.

Experiment [17] relates to DMPK. The following applies: concentration: 1 μM, replicates: in singlicate; n = 1.
Experiment [18] has as its system T7, DRAK1.
T7 construct: gene STK17A
The settings on record: concentration: 1 μM, replicates: in singlicate; n = 1.

The subject of experiment [19] is T8, DRAK2.
T8 construct: gene STK17B
The following applies: concentration: 1 μM, replicates: in singlicate; n = 1.

Experiment [20] relates to DYRK1A. The following applies: concentration: 1 μM, replicates: in singlicate; n = 1.
Where [21] appears, read: concentration: 1 μM, replicates: in singlicate.
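Also: KINOMEscan kinase panel screen.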

`CCn1c(-c2nonc2N)nc2c(C#CC(C)(C)O)ncc(OCCCCN)c21.O=C(O)C(F)(F)F.O=C(O)C(F)(F)F` [GSK507274]: the “%Inh” value in [1] is given as 40%; in experiment [2] it was 0%; in experiment [3], 15%; in experiment [4], 0%; in [5] it was 0%; in experiment [6] it was 2%. The “%Inh” value in experiment [7] came out at 28%; in experiment [8], 10%; in [9], 82%; in experiment [10], 40%; in experiment [11] it was 34%; in experiment [12], 98.7%. For the same compound, the “%Inh” value in experiment [13] worked out at 0%; in [14], 0%; in experiment [15] it was 1%; in [16] (1 µM), 0%; in experiment [17], 0%; in [18] it was 0%. The results for the “%Inh” value in experiment [19] and in experiment [20] were 2% and 25%, respectively.
On to `NCCCC(NC(=O)c1cc(Br)c(-c2ccnc3[nH]ccc23)s1)c1ccccc1.O=C(O)C(F)(F)F.O=C(O)C(F)(F)F` (stereo not shown) [GSK1287544], for which the “%Inh” value in experiment [1] worked out at 57%; in experiment [2] it was 97.2%; in experiment [3], 94.8%; in experiment [4] it was 27%; in experiment [5], 20%; in experiment [6], 0%. For the same compound, the “%Inh” value is listed as 0% in [7]; 0% in experiment [8]; 0% in [9]; 8% in [10]; 3% in [11]; 0% in [12]. Further, the “%Inh” value in experiment [13] was 0%; in [14], 2%; in [15] it was 17%; in experiment [16] (setting [21]), 94.2%; in experiment [17], 28%; in experiment [18] it was 61%. The entries for the “%Inh” value in experiment [19] and in experiment [20] were 0% and 48%, respectively.
`c1ccc(Oc2ccc(Nc3ccnc4cc(-c5ccc(CNCCN6CCOCC6)o5)ccc34)cc2)nc1` [GW567145]: the “%Inh” value in [1] was 2%; in experiment [2], 0%; in experiment [3], 13%; in [4] it was 0%; in experiment [5], 18%; in experiment [6], 0%. For the same compound, the “%Inh” value in experiment [7] was found to be 0%; in experiment [8], 2%; in [9] it was 18%; in experiment [10], 20%; in experiment [11], 0%; in [12], 0%. The “%Inh” value in experiment [13] came to 0%; in experiment [14] it was 50%; in experiment [15] it was 49%; in experiment [16] (setting [21]), 0%; in experiment [17], 0%; in [18], 2%. The “%Inh” value was 54% in [19] and 0% in experiment [20].
`COc1cc(Nc2ncc3c(C)nc(-c4cc5ccccc5[nH]4)n3n2)cc(OC)c1OC` [GW869516]: the “%Inh” value in experiment [1] turned out to be 21%; in experiment [2] it was 0%; in experiment [3], 29%; in experiment [4], 96.4%; in [5], 99.7%; in [6], 0%. The “%Inh” value in [7] worked out at 0%; in experiment [8], 0%; in experiment [9], 11%; in [10], 17%; in experiment [11], 0%; in experiment [12], 0%. The “%Inh” value in [13] is 52%; in experiment [14], 52%; in experiment [15], 22%; in experiment [16] (setting [21]), 0%; in experiment [17], 0%; in experiment [18], 30%. The results for the “%Inh” value in [19] and in experiment [20] were 10% and 85%, respectively.
For `CC(=O)N1CCN(c2ccc(Nc3nccc(-c4sc(C(C)C)nc4-c4cccc(NS(=O)(=O)c5cccc(Cl)c5)c4)n3)cn2)CC1` [GSK1660437], the “%Inh” value turned out to be 0% in experiment [1]; 0% in [2]; 10% in [3]; 13% in [4]; 0% in experiment [5]; 27% in experiment [6]. Further, the “%Inh” value in experiment [7] was determined as 14%; in [8], 0%; in experiment [9], 6%; in experiment [10], 9%; in [11], 19%; in experiment [12] it was 52%. The “%Inh” value is listed as 98.2% in experiment [13]; 40% in experiment [14]; 23% in experiment [15]; 0% in [16] (setting [21]); 0% in experiment [17]; 0% in experiment [18]. The “%Inh” value in experiment [19] and in experiment [20] was 0% throughout.
Turning to `Fc1ccc(-c2ncn(C3CCNCC3)c2-c2ccnc(Oc3ccc(-c4ccccc4)cc3)n2)cc1` [SB-245391], the “%Inh” value in experiment [1] came to 30%; in experiment [2] it was 78%; in experiment [3], 49%; in experiment [4], 0%; in [5], 7%; in experiment [6], 37%. For the same compound, the “%Inh” value in experiment [7] amounted to 14%; in experiment [8] it was 5%; in experiment [9], 22%; in experiment [10] it was 10%; in experiment [11] it was 3%; in [12] it was 18%. In addition, the “%Inh” value in experiment [13] was found to be 2%; in experiment [14], 10%; in experiment [15], 7%; in [16] (setting [21]), 86%; in [17], 5%; in experiment [18], 0%. Moreover, the “%Inh” value in [19] came to 15%; in experiment [20] it was 0%.
Consider `Cc1occc1-c1ncc(OC[C@@H](N)Cc2c[nH]c3ccccc23)cc1-c1ccc2[nH]nc(C)c2c1.O=C(O)C(F)(F)F` [GSK682037], for which the “%Inh” value in [1] is given as 76%; in [2], 95.5%; in experiment [3] it was 93.7%; in [4], 0%; in [5], 8%; in experiment [6], 0%. In addition, the “%Inh” value in [7] came to 0%; in experiment [8], 0%; in experiment [9], 2%; in experiment [10] it was 10%; in [11] it was 14%; in [12], 0%. The “%Inh” value in experiment [13] was found to be 0%; in experiment [14], 5%; in [15], 1%; in experiment [16] (setting [21]), 67%; in experiment [17], 95%; in [18], 0%. Moreover, the “%Inh” value in [19] is given as 0%; in experiment [20], 15%.
Regarding `Cl.c1ccc(-c2ccc3c(Nc4ccc5[nH]ncc5c4)ccnc3c2)nc1` [GW440137], the “%Inh” value is listed as 0% in experiment [1]; 17% in experiment [2]; 30% in experiment [3]; 0% in experiment [4]; 8% in [5]; 0% in [6]. In addition, the “%Inh” value in experiment [7] is 15%; in [8], 0%; in experiment [9], 23%; in experiment [10] it was 12%; in experiment [11], 0%; in experiment [12] it was 0%. Also, the “%Inh” value in experiment [13] is listed as 67%; in experiment [14] it was 3%; in [15], 1%; in [16] (setting [21]) it was 6%; in experiment [17] it was 0%; in experiment [18] it was 0%. In addition, the “%Inh” value in experiment [19] came out at 6%; in [20] it was 21%.
